Where “and” joins values, the source holds several entries; their conditions need not be identical. Equal values may be shown once. In all, about 6,400 compounds went through this assay and about 610 (9.5%) were called active. No stated cut-off is given here; in the data, active means activity change below about -70%; inconclusive means no clear call, values can overlap the other calls; inactive means above that. The entries come from a sample that favours actives as a whole.

A short description of this test: Toxoplasma gondii ME49Luc growth in HeLa cells, luciferase, no IFN-y, primary screen (AID 1259421). The settings on record: T. gondii ME49Luc in HeLa, 72 h, stronger effect = lower value, concentration not given here.
As to `CC(=O)NC(Cc1c[nH]c2ccccc12)C(=O)OCc1cc(C(F)(F)F)cc(C(F)(F)F)c1` (stereo unspecified), the activity change, negative = inhibition is -1.95% (inactive). The result for `CC(C)N1CCN(c2ccc(C(=O)c3c(-c4ccc(O)cc4)sc4cc(O)ccc34)cc2)CC1` reads -3.21% (inactive) and -13.9% (inactive).

For the compound `Cc1nc2c([nH]1)CCN(C(=O)c1ccc(NC(=O)c3ccccc3-c3ccccc3)cc1)c1ccccc1-2`, the activity change, negative = inhibition was 24.9% (inactive). The result for `CC(=O)NC(C(=O)O)C(C)(C)S[NH2+][O-]` (stereo unspecified) reads 16% (inactive); that for `CCc1c(Cl)c(O)c(Cl)c(O)c1C(=O)O[C@H]1[C@H](O)[C@H](OC)[C@H](OCC2=C/C=C/C[C@H](O)/C(C)=C\[C@H](CC)[C@H](O[C@@H]3OC(C)(C)[C@@H](OC(=O)C(C)C)[C@H](O)[C@H]3O)/C(C)=C\C(C)=C\C[C@H]([C@@H](C)O)OC2=O)O[C@@H]1C`, 16.6% (inactive); that for `CCc1cnc(N2CCC(c3nc(COc4ccc(-n5cnnn5)cc4)cs3)CC2)nc1`, -26.5% (inactive). For `O=c1[nH]nc2c3c(cccc13)NC(CN1Cc3ccccc3C1)=N2`, the activity change, negative = inhibition was 12.4% (inactive). The result for `O=C(/C=C/c1ccc(CN(CCO)CCc2c[nH]c3ccccc23)cc1)NO` reads -83.9% (active); that for `CC(=O)O[C@@H]1CC2C(C)(C)C(=O)C=C[C@]2(C)C2CC[C@@]3(C)[C@H](c4ccoc4)OC(=O)[C@H]4O[C@]43[C@@]21C` (stereo partly specified), 22.1% (inactive); that for `O=C(O)CCCN1CCC(O[C@@H](c2ccc(Cl)cc2)c2ccccn2)CC1`, 24.8% (inactive). The result for `COc1cc(NC(=O)Nc2cccc(CNC(=O)O[C@H]3CCOC3)c2)ccc1-c1cnco1` reads -79.3% (active); that for `CC(C)(C)NC(=O)[C@@H]1CC2CCCCC2CN1C[C@@H](O)[C@H](Cc1ccccc1)NC(=O)[C@H](CC(N)=O)NC(=O)c1ccc2ccccc2n1` (stereo partly specified), 13.2% (inactive). Next, `CCC(=O)OCC(=O)[C@@]1(OC(=O)CC)[C@@H](C)CC2C3CCC4=CC(=O)C=C[C@]4(C)C3(F)[C@@H](O)C[C@@]21C` (stereo partly specified): -0.442% (inactive); `CCCCCCCC/C=C/CCCCCCCC(=O)NC(CO)Cc1ccc(O)cc1` (stereo unspecified): 6.19% (inactive); `CCn1c(=O)[nH]c2cc(Cl)c(Cl)cc21`: -80.8% (active) and -78.6% (active). Regarding `CCC[C@@]1(CCc2ccccc2)CC(=O)C([C@H](CC)c2cccc(NS(=O)(=O)c3ccc(C(F)(F)F)cn3)c2)C(=O)O1` (stereo partly specified), the activity change, negative = inhibition was 10.4% (inactive). For the compound `COc1nc(N)nc2c1ncn2[C@@H]1O[C@H](CO)[C@@H](O)[C@@H]1O`, the activity change, negative = inhibition is -2.56% (inactive) and 14.5% (inactive). The result for `N#C/C(=C/c1ccc(O)c(O)c1)C(=O)NCCCCc1ccccc1` reads 28.9% (inactive).

Take `NC(N)=Nc1nc(CSCC/C(N)=N\S(N)(=O)=O)cs1`: the activity change, negative = inhibition was 15.8% (inactive) and 7.35% (inactive).

In the case of `CC(C)c1cc(/C=C(\C#N)C(=O)NCCCc2ccccc2)cc(C(C)C)c1O`, the activity change, negative = inhibition is -46.1% (inactive). As for `COC(=O)N(C)c1c(N)nc(-c2nn(Cc3ccccc3F)c3ncccc23)nc1N`, the activity change, negative = inhibition was 2.65% (inactive). With `NC(=O)c1ccc(-c2nc(-c3ccc4c(c3)OCCO4)c(-c3ccccn3)[nH]2)cc1`, the activity change, negative = inhibition was 25.7% (inactive) and -23.2% (inactive). Next, `COc1cccc2c1C(=O)c1c(O)c3c(c(O)c1C2=O)C[C@@](O)(C(=O)CO)C[C@@H]3O[C@H]1C[C@H](N)[C@@H](O)[C@H](C)O1`: -80.9% (active); `CN[C@H](CNC(=O)N1CCC[C@@H]([C@@H](OCCNC(=O)OC)c2cccc(Cl)c2)C1)C[C@H]1CCCOC1`: 7.28% (inactive). On to `CN1C[C@@H]2c3ccccc3Oc3ccc(Cl)cc3[C@H]2C1`, for which the activity change, negative = inhibition is 14.2% (inactive). On to `O=C1NCCc2[nH]c(-c3ccncc3)cc21`, for which the activity change, negative = inhibition was -75.8% (active).

These data come from PubChem BioAssay AID1259421 (Broad Institute, 2018).
